This is an account of results in PMC4336329 (PLoS ONE, 2015).

In all, about 310,000 compounds went through this assay and about 14,000 (4.5%) showed an effect of 50% or more. The effect is printed as a negative number. For the sample, strong results were picked, then their nearest neighbours and some compounds at random.
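Further: peak tail current of the secondary pulse compared with the same well before compound.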

For the assay, the target named is human ether-à-go-go-related gene (hERG) potassium channel (human, UniProt Q12809). In words: primary screen, population patch clamp on CHO cells stably expressing hERG; higher = less effect of the substance.
Sequence of human ether-à-go-go-related gene (hERG) potassium channel (Q12809 whole entry, looked up): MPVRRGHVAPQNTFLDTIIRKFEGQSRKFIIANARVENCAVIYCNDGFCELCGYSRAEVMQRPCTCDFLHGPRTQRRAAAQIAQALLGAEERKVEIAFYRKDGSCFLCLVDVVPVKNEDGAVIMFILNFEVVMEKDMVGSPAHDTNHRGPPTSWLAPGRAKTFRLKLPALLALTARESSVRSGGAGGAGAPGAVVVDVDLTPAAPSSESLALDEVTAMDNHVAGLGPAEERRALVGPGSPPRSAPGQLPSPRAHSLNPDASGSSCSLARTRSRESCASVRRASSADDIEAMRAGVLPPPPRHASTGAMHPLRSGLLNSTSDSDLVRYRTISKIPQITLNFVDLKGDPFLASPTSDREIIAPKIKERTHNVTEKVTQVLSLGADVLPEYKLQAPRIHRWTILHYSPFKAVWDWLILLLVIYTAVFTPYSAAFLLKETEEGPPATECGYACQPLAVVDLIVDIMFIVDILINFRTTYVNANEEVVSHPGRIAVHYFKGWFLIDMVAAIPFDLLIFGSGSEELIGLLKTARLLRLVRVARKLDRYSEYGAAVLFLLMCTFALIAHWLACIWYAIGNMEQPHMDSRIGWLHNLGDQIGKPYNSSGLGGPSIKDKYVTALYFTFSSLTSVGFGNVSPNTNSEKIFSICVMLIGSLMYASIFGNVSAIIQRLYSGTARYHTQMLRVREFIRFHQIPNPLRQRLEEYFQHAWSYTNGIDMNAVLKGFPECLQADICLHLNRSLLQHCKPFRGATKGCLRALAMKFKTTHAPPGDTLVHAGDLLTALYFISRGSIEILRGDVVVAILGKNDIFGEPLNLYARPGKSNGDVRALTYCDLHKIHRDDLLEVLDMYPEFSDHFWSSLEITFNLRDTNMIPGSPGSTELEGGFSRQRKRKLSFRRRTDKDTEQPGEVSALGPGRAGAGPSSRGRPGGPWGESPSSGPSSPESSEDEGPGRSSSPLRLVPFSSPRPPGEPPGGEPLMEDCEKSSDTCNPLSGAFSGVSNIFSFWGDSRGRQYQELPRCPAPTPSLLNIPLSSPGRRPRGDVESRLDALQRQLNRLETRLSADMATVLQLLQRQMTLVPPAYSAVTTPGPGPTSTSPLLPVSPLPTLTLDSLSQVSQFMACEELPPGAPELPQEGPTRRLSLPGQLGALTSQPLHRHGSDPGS
On to `O=C(NCc1ccc(F)cc1)C1CCCN(S(=O)(=O)c2cccc3nonc23)C1` (stereo not drawn), for which the “hERG current change (%, negative = inhibition) at 10uM” value was 19.6%. The same measure for `Clc1ccc(C[n+]2cc(-c3ccccc3)n3c2CCCCC3)c(Cl)c1.[Br-]`: -74.4%. As for `COc1ccc(NC(=O)c2ccc(NCCCN3CCOCC3)c([N+](=O)[O-])c2)cc1`, the “hERG current change (%, negative = inhibition) at 10uM” value turned out to be -3.71%. The figure for `CCOC(=O)C1=C(C)Nc2nc(SCC)[nH]c(=O)c2C1c1ccncc1` (stereo not drawn) is -7.65%; for `c1ccc(CSc2nnnn2-c2ccccc2)cc1` it is -3.94%; for `O=C(NCCCN1CCN(c2cccc(Cl)c2)CC1)C1(S(=O)(=O)c2ccc(Cl)cc2)CC1` it is -71%.

For the compound `N=c1c(C(=O)NCCc2ccccc2)cc2c(=O)n3ccccc3nc2n1CC1CCCO1` (stereo not drawn), the “hERG current change (%, negative = inhibition) at 10uM” value is -90.7%. The same measure for `Cc1c(C(=O)NCC2CCCO2)oc2ccc3c(c12)C(=O)CC(C)(C)O3` (stereo not drawn): 2.71%; for `CN(Cc1cn(C)nc1-c1ccc(Oc2ccccc2)cc1)Cc1cnc2ccccn12`: -54%. `COC(=O)CCCCC1SCC(NC(=O)OC)C1NC(=O)OC` (stereo not drawn): the “hERG current change (%, negative = inhibition) at 10uM” value is given as 2.09%. The same measure for `CN1CCN(CCCCOc2ccc(F)cc2)CC1`: 0.265%; for `Cc1ccc2[nH]c(=O)c(CN(C(=O)c3cccc([N+](=O)[O-])c3)C(C)C)cc2c1`: -50.5%; for `Cc1cc(NC(=O)C23CC4CC(C2)CC(n2cnc([N+](=O)[O-])n2)(C4)C3)no1`: -32.4%. For the compound `Cc1ccc(C(=O)N2CCN(C(=O)c3ccco3)CC2)cc1NC(=O)c1ccco1`, the “hERG current change (%, negative = inhibition) at 10uM” value worked out at -44.1%.

In the case of `CN1CCN(C(=O)CNC(=O)Cc2ccc(Cl)cc2)CC1`, the “hERG current change (%, negative = inhibition) at 10uM” value was 5.31%. As to `COc1ccc(NS(=O)(=O)c2cccc(C(=O)NNC(=O)CNC(=O)c3ccco3)c2)cc1`, the “hERG current change (%, negative = inhibition) at 10uM” value is 12.8%. The figure for `COc1cccc(N2CCN(C3C4CC5CC(C4)CC3C5)CC2)c1` (stereo not drawn) is 2.54%; for `CC(C)N1CCN(Cc2ccc3c(c2)Cc2ccccc2-3)CC1CCO` (stereo not drawn) it is -52.4%. The same measure for `Cc1ccccc1OCC(=O)Nc1cc(S(=O)(=O)N2CCCCC2)ccc1N1CCN(C)CC1`: -28.3%. As for `CCCCC(=O)Nc1nnc(-c2ccco2)o1`, the “hERG current change (%, negative = inhibition) at 10uM” value was -0.241%. The same measure for `COC(=O)c1cc2oc(C)cc2n1CC(=O)N1CCCc2ccccc21`: -11.9%.

Turning to `O=C(C1=C[C@H](c2ccccc2)C[C@H](OCc2ccc(CO)cc2)O1)N1CCN(Cc2ccc3c(c2)OCO3)CC1`, the “hERG current change (%, negative = inhibition) at 10uM” value came to -39.5%. For `OC(c1ccc2c(c1)OCO2)c1nccc2ccccc12` (stereo not drawn), the “hERG current change (%, negative = inhibition) at 10uM” value is recorded as -1.04%.

For the compound `CC/C(=N\NC(=S)Nc1ccc(OC)cc1)c1ccc(OC(F)F)cc1`, the “hERG current change (%, negative = inhibition) at 10uM” value is on record as -4.32%. Take `Cc1c(NC(=S)NC(NC(=O)C(C)C)C(Cl)(Cl)Cl)c(=O)n(-c2ccccc2)n1C` (stereo not drawn): the “hERG current change (%, negative = inhibition) at 10uM” value is -1.45%. With `Cc1cc2oc(=O)c(CC(=O)NCCCO)c(C)c2c2occ(C(C)(C)C)c12`, the “hERG current change (%, negative = inhibition) at 10uM” value was found to be -9.35%. `O=C(CSc1ncccn1)Nc1ccc(S(=O)(=O)N2CCCCC2)cc1`: the “hERG current change (%, negative = inhibition) at 10uM” value was determined as -12.9%. The same measure for `O=C(/C=C/c1ccccc1)Nc1nnc(SCC(=O)c2ccc3ccccc3c2)s1`: 4.75%. The figure for `CC(C)CNC(=S)NC(=O)c1ccc(Cl)cc1Cl` is 3.88%.

With `O=C(NCCCN1CCC(Cc2ccccc2)CC1)C1CCN(S(=O)(=O)N2CCC3(CC2)OCCO3)CC1`, the “hERG current change (%, negative = inhibition) at 10uM” value is on record as -42.7%. The figure for `CC1(c2ccc(Cl)cc2)NC(=O)N(CC(=O)N2CCN(S(=O)(=O)c3ccccc3)CC2)C1=O` (stereo not drawn) is -50%; for `COc1cccc(OC)c1C(=O)N1CCN(c2ccccn2)CC1` it is 11%.

For `COc1ccc(CNC(=O)CN(C)Cc2ccc(C(C)(C)C)cc2)cc1.O=C(O)C(=O)O`, the “hERG current change (%, negative = inhibition) at 10uM” value is given as -4.44%. Turning to `O=C(CCc1cccc(Cl)c1)NC1CCCN(Cc2ccccc2F)C1` (stereo not drawn), the “hERG current change (%, negative = inhibition) at 10uM” value was -28.3%. Consider `CN1CCN(CC(=O)NC23CC4CC(CC(C4)C2)C3)CC1.Cl`, for which the “hERG current change (%, negative = inhibition) at 10uM” value worked out at 4.19%. Consider `CCOC(=O)C1CCN(CC(O)COc2ccc(C(=O)CC)cc2)CC1.Cl` (stereo not drawn), for which the “hERG current change (%, negative = inhibition) at 10uM” value is listed as -68.5%. The figure for `COc1cc(NS(=O)(=O)c2cc3c(cc2C)NC(=O)CO3)cc(OC)c1` is -62.2%; for `CCOc1ccc(C(C(=O)NC(C)(C)C)N(CCOC)C(=O)CCC(=O)Nc2ccccn2)cc1` (stereo not drawn) it is -5.95%. The same measure for `Cc1oc(-c2ccccc2)nc1CC(=O)O`: 8.97%. The figure for `CCN1CCN(S(=O)(=O)c2ccc(Cl)c(C(=O)N(C)Cc3ccc(Cl)cc3Cl)c2)CC1` is -9.34%; for `CCC(CC)C1C(C#N)=C(N)Oc2cc(C)oc(=O)c21` (stereo not drawn) it is -12.7%; for `Cc1ccc(OCC(=O)Nc2ccc(C(=O)O)cc2NC(=O)COc2ccc(C)c(C)c2)cc1C` it is 6.5%. For the compound `Cc1ccc(OCC(O)Cn2c3ccccc3c3ccccc32)cc1` (stereo not drawn), the “hERG current change (%, negative = inhibition) at 10uM” value is 8.1%. In the case of `CC1(C)CC(=O)C=C(c2ccc3[nH]ccc3c2)C1`, the “hERG current change (%, negative = inhibition) at 10uM” value is listed as 1.61%.

Consider `CCCCn1c(NC(=O)c2ccc(Br)o2)c(C(=O)OCC)c2nc3ccccc3nc21`, for which the “hERG current change (%, negative = inhibition) at 10uM” value is given as -53.8%.
